For some of these results: Results with a measured potency or affinity are listed apart.

Common to all, as to set-up: scale not given: direction of the effect not stated beside the values
The target of test [1] is Protein translocase subunit SecA (Escherichia coli (strain K12)) (UniProt P10408). Description: Assay to Identify E. coli SecA ATPase Inhibitors. Format: functional. Particulars: 30 µM.
In test [2] the target is T1, Ubiquitin-activating enzyme e1, putative (Leishmania donovani (strain BPK282A1)) (UniProt E9BSI1).
T1 sequence (whole entry): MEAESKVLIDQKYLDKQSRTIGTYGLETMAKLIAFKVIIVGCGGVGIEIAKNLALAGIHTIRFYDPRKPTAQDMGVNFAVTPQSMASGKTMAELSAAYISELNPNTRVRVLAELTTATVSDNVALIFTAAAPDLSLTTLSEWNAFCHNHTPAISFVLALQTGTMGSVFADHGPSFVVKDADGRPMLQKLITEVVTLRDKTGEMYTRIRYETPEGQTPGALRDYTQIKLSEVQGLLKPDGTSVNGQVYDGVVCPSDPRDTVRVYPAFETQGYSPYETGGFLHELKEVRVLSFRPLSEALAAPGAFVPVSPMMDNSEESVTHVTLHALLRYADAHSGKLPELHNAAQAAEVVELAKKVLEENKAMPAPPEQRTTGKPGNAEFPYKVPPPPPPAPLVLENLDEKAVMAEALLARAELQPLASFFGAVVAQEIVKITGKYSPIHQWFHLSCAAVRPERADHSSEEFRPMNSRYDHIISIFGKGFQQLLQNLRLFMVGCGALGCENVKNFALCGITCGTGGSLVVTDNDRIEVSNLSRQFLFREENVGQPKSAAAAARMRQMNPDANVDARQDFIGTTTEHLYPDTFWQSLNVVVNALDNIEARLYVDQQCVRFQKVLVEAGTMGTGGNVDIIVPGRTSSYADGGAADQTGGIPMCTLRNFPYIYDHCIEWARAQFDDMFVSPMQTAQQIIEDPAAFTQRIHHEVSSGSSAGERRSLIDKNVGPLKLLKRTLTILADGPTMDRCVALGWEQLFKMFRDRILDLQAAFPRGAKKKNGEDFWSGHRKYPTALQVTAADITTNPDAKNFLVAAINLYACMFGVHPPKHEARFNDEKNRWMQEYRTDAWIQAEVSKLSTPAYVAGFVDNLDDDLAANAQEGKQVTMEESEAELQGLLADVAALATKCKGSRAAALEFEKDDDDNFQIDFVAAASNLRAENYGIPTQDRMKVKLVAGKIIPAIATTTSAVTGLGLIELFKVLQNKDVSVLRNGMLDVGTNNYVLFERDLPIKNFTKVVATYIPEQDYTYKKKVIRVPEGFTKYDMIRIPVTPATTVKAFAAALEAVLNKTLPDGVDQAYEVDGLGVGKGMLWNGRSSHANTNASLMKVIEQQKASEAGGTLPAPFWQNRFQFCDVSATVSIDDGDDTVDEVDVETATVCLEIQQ
The test can be described thus: Leishmania donovani Ubiquitin Activating Enzyme (LdE1). Format: functional. Particulars: 30 µM.

In test [3] the target is AMP-activated protein kinase, AMPK (Homo sapiens) (UniProt P54646+O43741+P54619+Q9UGJ0+Q9Y478+Q13131+Q9UGI9). The test can be described thus: AMP-dependent Kinase enzyme assay. An in vitro enzyme assay that detects ADP turnover that is directly proportional to AMPK activity. This uses naive AMPK that is activated during the assay with MK-8722. The format is functional. The note with it: 30 µM.

In test [4] the target is Sialic acid-binding Ig-like lectin 9 (Homo sapiens) (UniProt Q9Y336). Description: Hs-Siglec9 ALPHAscreen SOP 20170721. The note with it: 10 µM.
Chain of Sialic acid-binding Ig-like lectin 9 (Homo sapiens) (Q9Y336 whole entry): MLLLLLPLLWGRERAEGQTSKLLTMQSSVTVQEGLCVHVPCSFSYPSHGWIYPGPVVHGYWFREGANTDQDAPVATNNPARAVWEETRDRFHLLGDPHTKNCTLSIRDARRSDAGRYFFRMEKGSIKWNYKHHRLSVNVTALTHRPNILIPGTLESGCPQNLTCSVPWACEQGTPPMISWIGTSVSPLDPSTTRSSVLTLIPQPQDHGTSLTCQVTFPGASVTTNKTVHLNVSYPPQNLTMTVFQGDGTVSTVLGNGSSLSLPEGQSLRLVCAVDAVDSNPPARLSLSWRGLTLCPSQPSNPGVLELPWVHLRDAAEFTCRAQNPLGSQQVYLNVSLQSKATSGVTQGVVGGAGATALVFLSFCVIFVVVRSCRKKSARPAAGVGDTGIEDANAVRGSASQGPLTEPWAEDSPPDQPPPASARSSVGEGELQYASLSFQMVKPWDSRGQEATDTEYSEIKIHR
The subject of the next test is Trypanosoma cruzi. The test can be described thus: Trypanosoma cruzi phosphomannomutase and mannose-1-phosphate guanylyltransferase assay. Format: functional. Particulars: 10 µM.
Test [5] has as its target T2, Arginase-2, mitochondrial (Homo sapiens) (UniProt P78540).
T2 sequence (whole entry): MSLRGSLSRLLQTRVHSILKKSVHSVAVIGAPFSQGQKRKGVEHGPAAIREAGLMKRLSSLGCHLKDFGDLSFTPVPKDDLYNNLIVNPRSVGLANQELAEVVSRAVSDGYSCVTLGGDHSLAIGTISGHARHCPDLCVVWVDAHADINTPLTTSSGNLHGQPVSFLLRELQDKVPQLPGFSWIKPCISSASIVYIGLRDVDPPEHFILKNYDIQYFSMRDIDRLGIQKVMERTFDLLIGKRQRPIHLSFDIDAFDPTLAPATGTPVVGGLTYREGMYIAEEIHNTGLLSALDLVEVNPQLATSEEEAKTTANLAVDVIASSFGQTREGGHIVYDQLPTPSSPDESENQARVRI
The test can be described thus: in vitro enzyme assay to detect the production of urea directly proportional to the activity of Arginase II. Further: in the data most compounds retested in dose-response had high values. The format is functional. The note with it: 33.3 µM.

Test [6] concerns the target T3, Proteasome subunit beta (Trypanosoma cruzi) (UniProt O96673).
T3 sequence (whole entry): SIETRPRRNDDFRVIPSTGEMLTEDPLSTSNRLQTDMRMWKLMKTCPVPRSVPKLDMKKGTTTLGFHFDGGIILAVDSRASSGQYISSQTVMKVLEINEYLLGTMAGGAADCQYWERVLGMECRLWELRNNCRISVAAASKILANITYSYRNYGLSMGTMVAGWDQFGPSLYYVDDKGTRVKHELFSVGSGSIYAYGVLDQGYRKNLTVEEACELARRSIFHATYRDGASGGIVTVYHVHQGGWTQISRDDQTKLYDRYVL
The test can be described thus: Trypanosoma cruzi proteasome chymotrypsin-like activity (TcProtChymo) assay. Further: in the data most compounds retested in dose-response had high values. Format: functional. The note with it: 9.37 µM.

For another test, the species on record is Homo sapiens. Description: To identify inhibition of the IFN signalling (Jak-Stat) pathway via expression of an eGFP reporter gene under the control of an IFN-stimulated response element (ISRE) containing MxA promoter. The format is functional. Particulars: 30 µM. Background: Reporter assays use an easily measured gene product as a stand-in for the process of interest.

The target in test [7] is T4, Tyrosyl-tRNA synthetase, putative (Trypanosoma cruzi (strain CL Brener)) (UniProt Q4DSP6).
T4 sequence (whole entry): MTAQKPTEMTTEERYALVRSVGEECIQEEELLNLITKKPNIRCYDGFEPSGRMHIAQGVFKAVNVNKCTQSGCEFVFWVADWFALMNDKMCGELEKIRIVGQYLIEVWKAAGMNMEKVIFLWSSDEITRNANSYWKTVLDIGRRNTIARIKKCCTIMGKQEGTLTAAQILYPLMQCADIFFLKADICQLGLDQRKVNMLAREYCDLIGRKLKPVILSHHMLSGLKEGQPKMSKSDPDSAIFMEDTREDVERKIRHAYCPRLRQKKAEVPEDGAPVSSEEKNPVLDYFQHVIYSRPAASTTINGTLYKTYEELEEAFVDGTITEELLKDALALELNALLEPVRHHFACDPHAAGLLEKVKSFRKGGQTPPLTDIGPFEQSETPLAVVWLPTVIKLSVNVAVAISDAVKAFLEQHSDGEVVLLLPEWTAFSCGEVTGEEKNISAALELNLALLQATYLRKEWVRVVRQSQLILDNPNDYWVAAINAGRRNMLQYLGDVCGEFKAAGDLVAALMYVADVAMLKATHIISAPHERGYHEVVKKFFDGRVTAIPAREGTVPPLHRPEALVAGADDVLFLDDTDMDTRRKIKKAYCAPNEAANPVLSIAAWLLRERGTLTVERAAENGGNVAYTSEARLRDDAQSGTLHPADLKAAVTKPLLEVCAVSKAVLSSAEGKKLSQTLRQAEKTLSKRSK
The test can be described thus: Trypanosoma cruzi tyrosyl tRNA synthetase (TcYRS) _High Tyrosine SOP. Further: in the data most compounds retested in dose-response had high values. Format: functional. Particulars: 30 µM.

In test [8] the target is T4, Tyrosyl-tRNA synthetase, putative (Trypanosoma cruzi (strain CL Brener)). The test can be described thus: Trypanosoma cruzi tyrosyl tRNA synthetase (TcYRS) SOP. The format is functional. The note with it: 30 µM.
Test [9] has as its target Chromo domain-containing protein 1 (Saccharomyces cerevisiae (strain ATCC 204508 / S288c) (Baker's yeast)) (UniProt P32657). The test can be described thus: ScCHD-1 Enzyme Inhibition Assay. Further: in the data most compounds retested in dose-response had high values. The note with it: 30 µM. The format is functional.

Chain of Chromo domain-containing protein 1 (Saccharomyces cerevisiae (strain ATCC 204508 / S288c) (Baker's yeast)) (P32657 whole entry, the tested form may be a part): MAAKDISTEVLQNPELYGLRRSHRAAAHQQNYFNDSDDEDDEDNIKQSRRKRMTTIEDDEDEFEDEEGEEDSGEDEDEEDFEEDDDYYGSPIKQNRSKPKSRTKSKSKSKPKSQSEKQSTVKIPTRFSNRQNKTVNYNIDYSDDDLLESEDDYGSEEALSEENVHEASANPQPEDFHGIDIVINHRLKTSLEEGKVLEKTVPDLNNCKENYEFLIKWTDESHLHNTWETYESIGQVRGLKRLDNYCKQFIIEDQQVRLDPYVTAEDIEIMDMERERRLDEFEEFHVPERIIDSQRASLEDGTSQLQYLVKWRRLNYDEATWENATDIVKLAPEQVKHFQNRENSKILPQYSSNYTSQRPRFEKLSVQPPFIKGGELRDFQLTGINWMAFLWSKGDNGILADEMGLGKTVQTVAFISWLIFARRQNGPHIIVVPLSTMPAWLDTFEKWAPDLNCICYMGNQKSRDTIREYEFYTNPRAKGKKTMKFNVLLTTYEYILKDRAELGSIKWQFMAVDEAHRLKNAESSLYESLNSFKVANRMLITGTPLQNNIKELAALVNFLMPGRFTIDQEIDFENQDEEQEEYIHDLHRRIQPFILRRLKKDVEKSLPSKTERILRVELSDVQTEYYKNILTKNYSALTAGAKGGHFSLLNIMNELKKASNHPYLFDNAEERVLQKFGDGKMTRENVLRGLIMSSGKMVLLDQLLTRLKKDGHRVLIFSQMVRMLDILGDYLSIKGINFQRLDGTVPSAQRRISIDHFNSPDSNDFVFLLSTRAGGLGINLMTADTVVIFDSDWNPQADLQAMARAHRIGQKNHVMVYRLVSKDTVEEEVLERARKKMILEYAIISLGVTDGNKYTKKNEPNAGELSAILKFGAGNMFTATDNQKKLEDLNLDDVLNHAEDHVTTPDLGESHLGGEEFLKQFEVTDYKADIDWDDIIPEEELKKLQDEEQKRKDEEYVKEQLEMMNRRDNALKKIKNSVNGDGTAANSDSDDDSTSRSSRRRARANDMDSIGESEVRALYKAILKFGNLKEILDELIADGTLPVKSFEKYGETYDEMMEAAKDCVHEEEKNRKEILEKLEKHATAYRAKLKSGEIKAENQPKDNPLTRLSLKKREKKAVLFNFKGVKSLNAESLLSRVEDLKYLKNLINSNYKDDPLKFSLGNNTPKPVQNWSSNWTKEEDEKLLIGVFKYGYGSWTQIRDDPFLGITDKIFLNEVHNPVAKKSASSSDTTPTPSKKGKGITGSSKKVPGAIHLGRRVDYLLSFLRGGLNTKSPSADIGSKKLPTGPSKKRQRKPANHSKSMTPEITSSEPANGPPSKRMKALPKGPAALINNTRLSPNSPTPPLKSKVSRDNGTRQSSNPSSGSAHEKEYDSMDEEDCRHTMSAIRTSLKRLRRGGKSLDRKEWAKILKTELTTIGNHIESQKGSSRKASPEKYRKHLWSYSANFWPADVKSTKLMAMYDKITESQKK
Chain of Protein translocase subunit SecA (Escherichia coli (strain K12)) (P10408 whole entry): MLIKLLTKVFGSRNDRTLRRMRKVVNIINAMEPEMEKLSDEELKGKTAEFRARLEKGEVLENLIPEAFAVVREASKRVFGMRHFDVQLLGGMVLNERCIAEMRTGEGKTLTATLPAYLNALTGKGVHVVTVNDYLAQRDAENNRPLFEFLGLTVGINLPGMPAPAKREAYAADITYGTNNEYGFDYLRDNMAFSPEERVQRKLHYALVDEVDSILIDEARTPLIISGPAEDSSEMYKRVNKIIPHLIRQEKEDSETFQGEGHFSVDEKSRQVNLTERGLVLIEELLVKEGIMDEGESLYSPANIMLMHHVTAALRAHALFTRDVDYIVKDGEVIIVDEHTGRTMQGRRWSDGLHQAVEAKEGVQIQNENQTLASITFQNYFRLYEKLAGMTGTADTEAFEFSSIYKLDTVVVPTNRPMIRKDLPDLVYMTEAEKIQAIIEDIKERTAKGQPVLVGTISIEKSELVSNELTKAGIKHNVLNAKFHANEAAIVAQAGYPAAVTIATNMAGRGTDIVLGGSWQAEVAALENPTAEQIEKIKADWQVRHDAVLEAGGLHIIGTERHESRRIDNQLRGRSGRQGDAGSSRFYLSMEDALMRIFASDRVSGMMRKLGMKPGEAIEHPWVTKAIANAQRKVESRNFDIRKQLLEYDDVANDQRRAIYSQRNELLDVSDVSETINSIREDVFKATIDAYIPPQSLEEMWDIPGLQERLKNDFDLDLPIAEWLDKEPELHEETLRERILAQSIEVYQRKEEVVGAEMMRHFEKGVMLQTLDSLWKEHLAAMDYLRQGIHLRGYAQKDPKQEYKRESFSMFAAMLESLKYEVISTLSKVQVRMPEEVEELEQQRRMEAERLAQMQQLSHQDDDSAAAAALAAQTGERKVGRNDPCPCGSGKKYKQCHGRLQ

Consider `Cc1nn(C)c(C)c1NC(=O)CN1CCc2c(nc(C(C)C)n2C)C1`, for which the Percent Effect in test [1] is -0.874%; in test [2], 8.11%; in [3] it was -7.75%; in [4], 18.4%; in the test with Trypanosoma cruzi, 7.34%; in test [5] it was 12.9%. In addition, the Percent Effect in test [6] is 7.93%; in the test filed under Homo sapiens, 22.8%; in test [7], 5.82%; in test [8] it was 14.6%; in [9] it was -2.17%.
With `CC1c2ncc(Cn3cncn3)n2CCN1C1CCOCC1` (stereo unspecified), the Percent Effect in test [1] is -4.22%; in test [2], -2.67%; in test [3], -5.46%; in test [4], -3.4%; in the test with Trypanosoma cruzi, -4.83%; in test [5], -54.3%. For the same compound, the Percent Effect was 9.91% in test [6]; 2.92% in the test filed under Homo sapiens; 2.08% in [7]; -12.5% in test [8]; -5.31% in test [9].
As for `COc1ccc(NC(=O)C2CCOC2)c(N2CCN(C(C)=O)CC2)n1` (stereo unspecified), the Percent Effect was -2.36% in test [1]; 2.7% in [2]; -66.2% in test [3]; 2.08% in test [4]; -0.391% in the test with Trypanosoma cruzi; 2.5% in test [5]. In addition, the Percent Effect is 19.7% in [6]; 2.27% in the test listed under Homo sapiens; 8.91% in test [7]; 11% in test [8]; -5.79% in test [9].
Take `COCc1cccc(NC(C)C(=O)N(C)Cc2ccccc2)c1` (stereo unspecified): the Percent Effect in test [1] is -8.46%; in [2], 10.8%; in [3], -16.3%; in test [4], 48%; in the test on Trypanosoma cruzi, 7.92%; in [5], 33.5%. For the same compound, the Percent Effect in test [6] is -1.46%; in the test listed under Homo sapiens, -2.64%; in [7], 6.45%; in [8], 13.6%; in test [9], -14.3%.
Regarding `NC(=O)C1(c2cnccn2)CCCN1Cc1cc2ccccc2o1` (stereo unspecified), the Percent Effect in [1] was -2.52%; in [2], 6.76%; in test [3] it was 11.2%; in test [4], 3.94%; in the test on Trypanosoma cruzi, -1.78%; in [5] it was -2.09%. Further, the Percent Effect in test [6] is 14.2%; in the test filed under Homo sapiens, 1.46%; in test [7], 9.68%; in [8], 16.9%; in test [9] it was -6.96%.
On to `CC(=O)N1CCC2(CC1)CC(Oc1ccccc1)CO2` (stereo unspecified), for which the Percent Effect is 1.79% in test [1]; 2.74% in test [2]; 2.24% in [3]; 9.38% in test [4]; -4.17% with Trypanosoma cruzi; -1.2% in test [5]. For the same compound, the Percent Effect in test [6] stood at 19.6%; in the test listed under Homo sapiens, 1.3%; in test [7], 6.25%; in test [8] it was 8.64%; in test [9] it was 3.27%.
Regarding `Cc1nc(C)n(CC2CCCCN2CCCS(=O)(=O)N(C)C)n1` (stereo unspecified), the Percent Effect in [1] was 4.38%; in test [2], 16.2%; in test [3], -12.4%; in test [4] it was 5.89%; in the test on Trypanosoma cruzi, 2.7%; in test [5], 3.33%. Besides, the Percent Effect was 11.9% in test [6]; 4.05% in the test filed under Homo sapiens; 4.76% in [7]; 7.32% in test [8]; -0.511% in [9].
Regarding `CCN(CC)C(=O)CCc1c(C)nc2cc(O)nn2c1C`, the Percent Effect in [1] is -1.3%; in test [2] it was 0%; in [3] it was -288%; in test [4] it was 0.0855%; with Trypanosoma cruzi, -3.99%; in [5] it was -1.18%. Besides, the Percent Effect in test [6] was 24.1%; in the test filed under Homo sapiens it was 3.53%; in [7], 4.25%; in [8] it was 7.79%; in [9] it was -6.56%.
`Cc1cccc(CN2CCc3c(nc(N4CCCCC4C)[nH]c3=O)C2)n1` (stereo unspecified): the Percent Effect in [1] was -3.88%; in [2] it was 4.05%; in [3], 13%; in test [4], 7.92%; in the test with Trypanosoma cruzi, -3.36%; in [5], 0.232%. Also, the Percent Effect in test [6] is 9.36%; in the test filed under Homo sapiens, 13.8%; in test [7], 7.53%; in test [8], 9.09%; in [9] it was 2.2%.
In the case of `CC(C)(C)c1ncc(C(=O)NCCS(N)(=O)=O)s1`, the Percent Effect is -6.98% in test [1]; 2.63% in [2]; -2.41% in test [3]; 7.37% in test [4]; 0.654% in the test on Trypanosoma cruzi; -2.88% in test [5]. Moreover, the Percent Effect was -6.01% in test [6]; -5.3% in the test filed under Homo sapiens; 6.4% in [7]; 11.1% in [8]; 2.8% in test [9].
For `CCOc1ccc(-c2ccnc(CC)n2)cc1C(=O)O`, the Percent Effect in [1] is 0.91%; in test [2], 10.8%; in test [3], -5.65%; in test [4], 16.4%; in the test on Trypanosoma cruzi, 2.9%; in [5], -0.476%. The Percent Effect was 20% in test [6]; -11.8% in the test listed under Homo sapiens; 8.99% in test [7]; -2.44% in test [8]; -1.49% in test [9].

Source of the values: ChEMBL document CHEMBL3988442, “University of Dundee, Small-Polar-MMV Screening Library” (2021).
